Screens as filed in PubChem.
A selection: hits, their analogues and other compounds. The true share with any hit is near 1.3%.
RAD54 inh = inhibitors of human RAD54 branch migration; actives 0.14% (n = 360,000); inhibition, % at 10.4 µM; RAD54 Holliday junction branch migration, FAM/BHQ fluorescence;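 active = mean normalized replicate activity at least 40 and at least half of replicates scoring 40 or more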;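 also: 0% = median of neutral control wells and 100% = median of positive control wells; inhibitors cause a drop in the FAM fluorescence signal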
UBC13 inh = blocks human UBC13 polyubiquitin chain formation | P61088 | TR-FRET | inhibition, % at 20 µM | actives 0.47% (n = 330,000) | AID 485273; in the data active = inhibition above about 45%, passing the limit was not always enough
RAD52 inh = RAD52 (human) annealing inhibition; P43351; recombinant RAD52 DNA annealing, FRET fluorescence; inhibition, % at 18.7 µM; actives 0.46% (n = 360,000);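 active = every replicate showing at least 50% inhibition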
Target sequence (P43351 whole entry, looked up): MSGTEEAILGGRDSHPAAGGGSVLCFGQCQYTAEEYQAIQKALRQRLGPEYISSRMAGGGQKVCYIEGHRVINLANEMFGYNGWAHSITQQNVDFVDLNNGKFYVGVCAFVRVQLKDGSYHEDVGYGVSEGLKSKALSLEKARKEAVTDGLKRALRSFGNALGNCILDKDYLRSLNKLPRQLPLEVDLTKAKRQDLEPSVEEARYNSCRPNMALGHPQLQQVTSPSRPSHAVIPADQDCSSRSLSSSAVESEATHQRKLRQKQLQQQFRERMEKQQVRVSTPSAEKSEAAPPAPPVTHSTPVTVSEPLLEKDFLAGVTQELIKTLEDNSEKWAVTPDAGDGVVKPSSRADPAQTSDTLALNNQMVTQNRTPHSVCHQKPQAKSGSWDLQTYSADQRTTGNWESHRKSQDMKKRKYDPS
FID counter = displaces DNA intercalator in HCV helicase counter-screen | DNA fluorescent intercalator displacement, fluorescence | inhibition, % at 7.9 µM | actives 0.17% (n = 290,000); in the data active = inhibition above about 37%;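 also: 0% = vehicle and 100% = reference compound; higher means more ethidium bromide displaced from hairpin DNA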
MIN6 prolif = MIN6 beta-cell proliferation induction; MIN6 cells proliferation, ATPlite luminescence, 48 h; cells starved in 0.2% serum; 100% = growth in 10% serum; proliferation, % at 10 µM; actives 0.29% (n = 330,000); AID 2380;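 active = compounds whose signal lies at least 3.5 SD above the mean of all wells on their plate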;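 also: 0% = DMSO-treated cells in low-serum medium and 100% = 10% serum control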
PREPL inhibitor = human PREPL enzyme inhibition; Q4J6C6; recombinant PREPL, fluorescence polarization activity-based probe; inhibition, % at 5.96 µM; actives 0.68% (n = 320,000); AID 2751; in the data active = inhibition above about 43%;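 also: 0% = enzyme with DMSO and 100% = wells lacking enzyme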
* marks the source's active call; other numbers are inactive results; x = not tested or not shown.

SMILES	RAD54 inh	UBC13 inh	RAD52 inh	FID counter	MIN6 prolif	PREPL inhibitor
O=C(C[C@@H]1C=C[C@H](NC(=O)Nc2ccc(C(F)(F)F)cc2)[C@@H](CO)O1)NCc1cccc(F)c1	-1.7	x	1.4	x	x	x
Cc1noc(C)c1S(=O)(=O)Nc1ccc2c(c1)C(=O)N([C@@H](C)CO)C[C@@H](C)[C@H](CN(C)C(=O)Nc1cccc3ccccc13)OCCCC[C@@H](C)O2	-0.8	x	-10.0	x	x	x
O=S(=O)(NC1c2cccc3cccc(c23)C1N1CCNCC1)c1ccc(Cl)cc1 (stereo not given)	x	2.5	-9.0	43.2*	-4.8	-13.4
COc1ccc(NC(=O)N2[C@@H]3CNC[C@H]2C3c2ccc(-c3ccc(F)cc3)cc2)cc1 (stereo not given in full)	x	x	56.7*	x	x	x
C[C@@H]1CN([C@@H](C)CO)C(=O)c2cccc(NC(=O)CCCCCC(=O)Nc3ccccc3N)c2O[C@@H]1CN(C)Cc1ccc(Oc2ccccc2)cc1	x	x	36.8	x	x	x
CCOc1cc(CNCCO)cc(Br)c1OCc1ccc(Cl)cc1	21.1	36.9	x	38.4*	-6.9	-42.5
Cc1cc(C)n2nc(SCc3cc(=O)oc4ccc5ccccc5c34)nc2n1	-0.6	-5.4	x	-8.7	-0.4	46.9*
O=C(C[C@@H]1CC[C@@H]2[C@H](COC[C@H](O)CN2S(=O)(=O)c2cccc(Cl)c2)O1)N1CCOCC1	3.4	x	-7.2	x	x	x
O=C(c1ccc2nc(-c3ccco3)c(-c3ccco3)nc2c1)N1CCN(c2ncccn2)CC1	-7.4	-28.1	x	-28.8	-1.1	60.7*
CN(C)CCCN(C(=O)c1cc(-c2cccs2)nc2ccccc12)c1nc2ccc(F)cc2s1	-2.4	18.1	-6.1	40.1*	-6.2	-71.6
COC(=O)[C@H]1[C@H](CO)[C@H]2Cn3c(ccc(-c4cccc(F)c4)c3=O)[C@H]2N1CC1CC1	3.4	x	-1.0	x	x	x
O=C(NC(=S)Nc1ccccc1[N+](=O)[O-])c1ccccc1Cl	-14.8	-7.4	7.4	3.5	-5.6	-0.9
C=CCOc1ccc(C2OC34CCCCC3C(C#N)(C#N)C2(C#N)C(=N)O4)cc1 (stereo not given)	-51.3	7.1	x	-1.6	2.3	12.1
NC1=NC[C@H](Cc2ccc(O)cc2)N1CCCCC1CCCCC1	16.4	73.2*	-2.5	x	-8.7	1.9
COc1ccc(S(=O)(=O)N(C)C[C@H]2OCc3ccccc3-c3ccccc3C(=O)N([C@H](C)CO)C[C@@H]2C)cc1	6.2	x	19.1	x	x	x
C[C@@H]1CN([C@@H](C)CO)C(=O)Cc2cc(NS(=O)(=O)c3cccs3)ccc2O[C@H]1CN(C)Cc1ccc(C(F)(F)F)cc1	4.3	x	-7.0	x	x	x
CN(C(=O)CN1C(=O)S/C(=C\c2ccccc2)C1=O)C1CCS(=O)(=O)C1 (stereo not given)	-0.1	-10.4	-7.6	-9.9	-1.1	13.7
COc1cc(C(=O)Nc2ccc3nc(N4CCN(C)CC4)cc(C)c3c2)cc(OC)c1OC	43.9	3.7	55.8*	12.9	-2.4	15.7
CCC(=O)N(C)C[C@@H]1Oc2cc(C#Cc3ccccc3)ccc2S(=O)(=O)N([C@@H](C)CO)C[C@H]1C	1.4	x	-9.7	x	x	x
O=C(O)CCNc1nc(-c2ccccc2)nc2ccccc12	3.2	5.3	x	-2.9	-1.9	2.0
CCN1CCN(c2ccc(S(=O)(=O)N3CCCCC3)cc2NC(=O)/C=C/c2cccc(OC)c2OC)CC1	-3.8	10.0	5.0	38.0*	-7.4	6.1
C[C@H]1CN([C@@H](C)CO)C(=O)Cc2cc(NC(=O)CCC(F)(F)F)ccc2O[C@H]1CN(C)CC1CCCCC1	6.2	x	8.0	x	x	x
CCCCOc1ccc(C2OC34CCCCC3C(C#N)(C#N)C2(C#N)C(=N)O4)cc1 (stereo not given)	-53.8	1.4	x	-3.5	9.8*	14.8
CCC(=O)N1[C@@H]2c3cccc(=O)n3C[C@@H]2[C@@H](CO)[C@@H]1C(=O)N1CCc2ccccc2C1	-0.3	x	5.7	x	x	x
CCOC(=O)c1oc2ccccc2c1NC(=O)COc1ccc(F)cc1	15.0	17.1	-15.9	-3.5	9.7*	0.1
C[C@@H]1CCCCO[C@@H](CN(C)C)[C@H](C)CN([C@H](C)CO)C(=O)c2cc(NC(=O)Nc3ccc(C(F)(F)F)cc3)ccc2O1	4.3	x	50.0*	x	x	x
C=CCn1c(C)cc(-c2csc(N)n2)c1C	x	4.8	x	-1.0	4.1	49.2*
